A short description of assay [1]: inhibitors of TNFa-induced NFkB p65 translocation, primary screen, imaging, HUVEC, MLSMR starter and 10KST1 sets (AID 438).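 Further: compound added about 3h40 before a 20 min TNFalpha stimulation.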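 On inhibition: signal is the nuclear over cytoplasmic p65 intensity ratio per well.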 Conditions: HUVEC TNFa-induced p65 nuclear translocation; cell count: measured here: nuclei count (cytotoxicity indicator), at 2.08 µM; inhibition: at 2 µM, stronger effect = higher value, 0% TNFa-plus-vehicle, 100% no-TNFa wells.
A short description of assay [2]: reduction of polyQ htt aggregates in cells – imaging, exon1htt(103Q)mCFP cells, high-content imaging, primary screen (AID 483;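 active means visual image review flags a hit and inhibition of aggregation exceeds 20%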;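 further: compound exposure lasted 3 days before fixation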;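 on nuclei count: percent of the per-plate median nuclei count of sample wells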). Conditions: exon1htt(103Q)mCFP cell line, aggregate imaging, at 2 µM; inhibition of aggregation: stronger effect = higher value; nuclei count: measured here: cell count, toxicity.
Assay [3] can be described thus: endothelial E-selectin expression blockers – imaging, HUVEC, immunofluorescence, MLSMR starter and 10KST1 sets, primary screen (AID 487;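 active means visually confirmed hit in the image check and inhibition above 20%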;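 on inhibition: signal is fraction of cell area covered by stained E-selectin grains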;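 on nuclei count: 100% = median nuclei count of all wells on the same plate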). Conditions: HUVEC TNFalpha-induced E-selectin immunofluorescence imaging, at 2 µM; inhibition: stronger effect = higher value; nuclei count: measured here: cell number, toxicity.
A short description of assay [4]: Primary imaging screen for DUSP6 inhibitors that restore phospho-Erk in transfected HeLa cells, chemical complementation (AID 609;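 active means compounds giving at least 50% inhibition in the cell-based MKP-3 phosphatase rescue imaging test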;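 on inhibition: phospho-Erk level distribution per well compared with pooled transfected vehicle control wells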). Conditions: HeLa MKP-3 transfected, phospho-Erk imaging KS statistic, at 10 µM, cells stimulated with TPA for 15 min.
Assay [5] deals with Dual specificity protein phosphatase 6 (Homo sapiens) (UniProt Q16828). The assay is described as above. Conditions: HeLa MKP-3 transfected, phospho-Erk imaging KS statistic; at 10 µM; stronger effect = higher value; cells stimulated with TPA for 15 min.
The target in assay [6] is Voltage-gated potassium channel subunit beta-2 (Rattus norvegicus) (UniProt P62483). The assay can be described thus: inhibitors of rat Kvbeta2 reductase activity – biochemical, NADPH fluorescence, primary screen (AID 622;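 active means fluorescence slope higher than the sample average by over 3 SD, cut at about -0.22 in these data, passing the limit was not always enough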;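 further: slope of raw intensity against log time taken from 70 to 1610 s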). Conditions: recombinant KvBeta, 4-cyanobenzaldehyde reduction, at 10 µM, stronger effect = higher value.
For assay [7] the target is unchanged. The assay can be described thus: enhancers of rat Kvbeta2 NADPH turnover – biochemical, NADPH fluorescence, primary screen (AID 623;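 active means NADPH fluorescence slope more negative than the mean of all samples by about 3 SD, 99.7% confidence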;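 further: fluorescence intensity change per second fitted from 20 to 320 s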). Conditions: Recombinant KvBeta, NADPH fluorescence decrease slope, 10 min; at 10 µM; stronger effect = lower value.
For assay [8], the target named is Muscarinic acetylcholine receptor M4 (Homo sapiens) (UniProt P08173). The assay can be described thus: M4-linked GIRK flux change, two-sided – cell-based, HEK293 M4/GIRK, thallium flux, BTC-AM, M4 allosteric agonist project, primary screen (AID 625;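 active means fluorescence slope after compound addition differing from the mean of all tested samples at 99.7% confidence, mostly higher but some lower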;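 further: thallium influx through GIRK channels coupled to M4 in HEK293 cells with BTC-AM dye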). Conditions: at 10 µM, actives lie on both sides.
Assay [9] can be described thus: inhibitors of larval lipid processing in zebrafish, primary screen, whole organism, PED6 fluorescence, gall bladder and intestine (AID 686;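 active means a full or partial loss of lipid-probe fluorescence in the fish gall bladder, intestine or both, judged by eye; inactive means no fluorescence loss, or compound toxic to the fish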;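 further: larvae 5 to 7 days old with five fish per well; signal comes from phospholipase A2 cleavage of quenched PED6 carried via bile; overnight exposure to compound and PED6 before scoring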). Conditions: Zebrafish larvae PED6 lipid processing, fluorescence scoring; screened at 20 µM (by protocol).
Assay [10] can be described thus: loss of swimming-algae plug formation – whole organism, Chlamydomonas reinhardtii, WT vs cilia-less mutant, absorbance, 96-well, primary screen (AID 463189;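 active means inhibition at or above 50% relative to wild type and mutant plate controls; inactive means inhibition below 50%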;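 further: 0% = wild type cc124 cells in DMSO and 100% = ciliumless bld1 mutant cells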). Conditions: Chlamydomonas reinhardtii gravitaxis, OD600 absorbance, 2 days; at 10 µM; stronger effect = higher value.
Assay [11] can be described thus: blockers of RIG-like receptor reporter activation – cell-based, Sendai virus stimulus, luciferase, 10K MLSCN set, TLR/RLR signaling modifier project, primary screen (AID 602276;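 active means inhibition at or above 50% at 10 µM; inactive means inhibition below 50%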;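 further: firefly luciferase from ISG56 promoter only with Renilla not read in this screen; 0% = Sendai virus plus DMSO and 100% = medium plus DMSO without virus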). Conditions: HEK293 RL24 IRF3 luciferase reporter, at 10 µM, stronger effect = higher value. In general terms: A reporter such as luciferase makes a cellular process visible.
Assay [12] can be described thus: TLR3 IRF3 reporter activation blockers – cell-based, poly I:C stimulus, luciferase, 10K MLSCN set, primary screen (AID 602277;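 active means inhibition of the reporter signal at or above 50%; inactive means inhibition below 50%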). Conditions: HEK293-TLR3 RL24 IRF3 luciferase reporter, at 10 µM, stronger effect = higher value.
[13] abbreviates: measured here: cell density z-score.
Setting [14] is: measured here: nuclear c-Myc green intensity z-score.
Setting [15] is: measured here: nuclear pErk red intensity z-score, stronger effect = higher value.

Active and inactive are the calls of the source.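 How the source made its calls, unless noted: active means inhibition above 20% together with a positive visual image hit; inconclusive means visual image hit but inhibition not above 20%; inactive means no visual image hit.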

Sequence of Voltage-gated potassium channel subunit beta-2 (Rattus norvegicus) (P62483 whole entry, looked up): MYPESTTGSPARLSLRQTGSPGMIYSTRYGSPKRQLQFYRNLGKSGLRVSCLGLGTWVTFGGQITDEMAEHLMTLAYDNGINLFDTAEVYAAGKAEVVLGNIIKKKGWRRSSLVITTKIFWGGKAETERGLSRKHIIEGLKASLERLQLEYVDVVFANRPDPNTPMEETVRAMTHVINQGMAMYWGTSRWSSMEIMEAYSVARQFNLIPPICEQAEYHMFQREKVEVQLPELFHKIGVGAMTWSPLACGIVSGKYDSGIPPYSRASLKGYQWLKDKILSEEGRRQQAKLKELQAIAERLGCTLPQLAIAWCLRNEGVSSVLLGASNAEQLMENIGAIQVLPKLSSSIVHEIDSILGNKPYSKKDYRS
Sequence of Muscarinic acetylcholine receptor M4 (Homo sapiens) (P08173 whole entry, looked up): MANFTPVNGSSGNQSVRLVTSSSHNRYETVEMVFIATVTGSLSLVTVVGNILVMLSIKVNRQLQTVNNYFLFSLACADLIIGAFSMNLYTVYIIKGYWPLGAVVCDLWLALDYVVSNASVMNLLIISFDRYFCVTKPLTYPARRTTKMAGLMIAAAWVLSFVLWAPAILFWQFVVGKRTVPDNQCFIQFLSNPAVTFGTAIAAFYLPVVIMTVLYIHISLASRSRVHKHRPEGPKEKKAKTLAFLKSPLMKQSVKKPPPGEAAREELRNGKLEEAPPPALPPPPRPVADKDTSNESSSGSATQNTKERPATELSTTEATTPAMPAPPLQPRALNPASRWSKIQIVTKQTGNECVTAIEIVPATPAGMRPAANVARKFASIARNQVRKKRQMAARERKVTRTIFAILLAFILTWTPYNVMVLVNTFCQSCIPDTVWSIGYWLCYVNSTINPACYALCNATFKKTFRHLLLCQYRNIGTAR
Sequence of Dual specificity protein phosphatase 6 (Homo sapiens) (Q16828 whole entry, looked up): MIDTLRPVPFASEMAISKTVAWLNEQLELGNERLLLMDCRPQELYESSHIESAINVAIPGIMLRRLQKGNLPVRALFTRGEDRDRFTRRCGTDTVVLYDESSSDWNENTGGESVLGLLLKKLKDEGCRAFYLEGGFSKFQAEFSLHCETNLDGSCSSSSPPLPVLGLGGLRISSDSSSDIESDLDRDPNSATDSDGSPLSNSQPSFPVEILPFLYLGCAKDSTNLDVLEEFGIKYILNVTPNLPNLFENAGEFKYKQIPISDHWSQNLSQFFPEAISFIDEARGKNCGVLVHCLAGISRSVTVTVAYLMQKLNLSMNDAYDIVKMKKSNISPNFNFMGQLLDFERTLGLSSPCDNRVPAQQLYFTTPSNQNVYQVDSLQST

In the case of `CCCCc1nc(NCCNC(=O)c2ccco2)c(C#N)c2c1CSC(C)(C)C2`, in assay [1], the cell count is 552. The inhibition in assay [1] was -4.6% (inactive); in assay [3] it was -75.5% (inactive); in [5] it was 9.07% (inactive); in assay [10], 3.31% (inactive); in assay [11], 1.84% (inactive); in [12] it was 7.1% (inactive). Besides, in [2], the inhibition of aggregation was -1% (inactive). In addition, the nuclei count in assay [2] was 95.2%; in assay [3], 122%. The z-score in [4] (setting [13]) is 0.34; in [4] (setting [14]) it was -0.704; in [4] (setting [15]) it was 0.0149. Further, the fluorescence slope in assay [6] was -0.478 (inactive); in [8], 0.00431 (inactive). In assay [7], the NADPH fluorescence slope was -5.7e-05 (inactive). The molecule was called inactive in assay [9].
For `Cc1c(O)c(CN2CCCC(C)C2)cc2c3c(c(=O)oc12)CCC3` (stereo not given), in assay [1], the cell count was 695. Further, the inhibition in assay [1] is -6.3% (inactive); in assay [3] it was 30.2% (inactive); in [5] it was -8.95% (inactive); in assay [10] it was 0.622% (inactive); in assay [11], 13.6% (inactive); in [12], 16% (inactive). Besides, the inhibition of aggregation in assay [2] was -0.7% (inactive). Moreover, the nuclei count in assay [2] was found to be 102%; in [3], 136%. For the same molecule, the figures for the z-score in [4] (setting [13]), in assay [4] (setting [14]) and in assay [4] (setting [15]) were -0.479, 2 and 1.18, respectively. Moreover, the fluorescence slope in [6] was -0.0135 (inactive); in assay [8], 0.00443 (inactive). For the same molecule, the NADPH fluorescence slope in [7] is 8.2e-07 (inactive). Moreover, in [9], the call was inactive.
For `CC(O)c1n(C)c(Cl)c[n+]1C` (stereo not given), the cell count in [1] amounted to 674. For the same molecule, the inhibition in assay [1] is -10% (inactive); in [3], -67.2% (inactive); in [5] it was 18.6% (inactive); in [10], -6.3% (inactive); in assay [11], 17% (inactive); in assay [12], 10.8% (inactive). Also, in assay [2], the inhibition of aggregation was -4% (inactive). Also, the nuclei count in assay [2] was determined as 103%; in assay [3], 134%. Also, the z-score in assay [4] (setting [13]) is -2.1; in assay [4] (setting [14]), -0.307; in assay [4] (setting [15]), 2.29. For the same molecule, the results for the fluorescence slope in [6] and in [8] were -0.454 (inactive) and 0.0053 (inactive), respectively. Further, the NADPH fluorescence slope in assay [7] was -4.6e-05 (inactive). Further, the result in [9] was inactive.
On to `N#C/C(C(=O)N1CCOCC1)=C1/SC(Cc2ccccc2)C(=O)N1c1ccccc1` (stereo not given), for which the cell count in assay [1] was determined as 520. The inhibition in [1] is -7.6% (inactive); in [3], 3.5% (inactive); in assay [5], -2.09% (inactive); in assay [10], -6.43% (inactive); in [11] it was 15.2% (inactive); in assay [12], 24.9% (inactive). Also, in [2], the inhibition of aggregation was 18.9% (inactive). For the same molecule, the nuclei count in assay [2] worked out at 105%; in [3], 112%. Also, the z-score in assay [4] (setting [13]) is -1.65; in [4] (setting [14]), 1.02; in [4] (setting [15]), 0.783. For the same molecule, the figures for the fluorescence slope in [6] and in assay [8] were -0.431 (inactive) and 0.00475 (inactive), respectively. In assay [7], the NADPH fluorescence slope was -3.8e-05 (inactive). Moreover, the result in assay [9] was inactive.
On to `c1ccc2c(c1)[nH]c1c(N3CCC4(CC3)OCCO4)ncnc12`, for which the cell count in assay [1] is 543. Further, the inhibition was -0.4% (inactive) in assay [1]; -72.3% (inactive) in [3]; -6.59% (inactive) in assay [5]; -1.55% (inactive) in assay [10]; 2.08% (inactive) in [11]; -40% (inactive) in [12]. Further, the inhibition of aggregation in [2] was -24.1% (inactive). Moreover, the nuclei count in [2] came out at 94.4%; in [3], 119%. In addition, the z-score in assay [4] (setting [13]) was -0.995; in assay [4] (setting [14]) it was 0.207; in assay [4] (setting [15]), -1.27. Further, the fluorescence slope in [6] is -0.384 (inactive); in [8], 0.00574 (inactive). Moreover, the NADPH fluorescence slope in [7] is -3.4e-05 (inactive). Moreover, the molecule was called inactive in assay [9].

As usually defined, the inhibition is the relative decrease from the control value, in per cent.
